In all, about 1,400 compounds went through this assay and about 560 (40%) were called active.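 How the source made its calls: active means mean inhibition over duplicate tests at 10 µM above 50%; inactive means the rest.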 The set was probably picked from earlier hits. Some of the results follow.

Usually inhibition stands for the percentage by which the read-out fell short of the control.

A short description of this assay: ASC/caspase-1 reporter retest in S. cerevisiae at one dose, specificity check for NALP1 project (AID 488857). As to conditions: S. cerevisiae ASC/Caspase-1, beta-galactosidase luminescence, 24 h; at 10 µM; active compounds read high.
In the case of `O=C1C=CC(=O)N1CCNc1ncc(C(F)(F)F)cc1Cl`, the inhibition was 44% (inactive).
Turning to `c1ccc2[nH]c3cc4ncnc4cc3nc2c1`, the inhibition is 46.6% (inactive).
On to `N#C/C(=C/c1cccs1)c1nc2ccccc2[nH]1`, for which the inhibition was 98.2% (active).
For the compound `CCOC(=O)c1c(NC2OC(=O)c3c2ccc(OC)c3OC)sc(C(=O)OC(C)(C)C)c1C` (centres undefined), the inhibition is 65.2% (active).
For `COc1ccc2cnn(-c3ccc(C)cc3)c(=O)c2c1OC`, the inhibition is 44% (inactive).
The result for `C=CCc1cc(Cl)ccc1OCCNCCCOC` reads 48.5% (inactive); that for `Cc1[nH]n(-c2ccccc2)c(=O)c1C(C[N+](=O)[O-])c1ccc(Br)cc1` (centres undefined), 79% (active).
The result for `CCSc1nnc(-c2cnn(-c3ccccc3)c2-n2cccc2)n1C` reads 34.5% (inactive).
The result for `COc1cccc(F)c1C(C[N+](=O)[O-])c1c(N)n(C)c(=O)n(C)c1=O` (centres undefined) reads 97.7% (active).
As for `CC(=O)/C=C/n1c(=S)oc2ccccc21`, the inhibition was 23.2% (inactive).
The result for `CN(C)c1ccc(N/C=C/C(=O)c2ccccc2)cc1` reads 62.9% (active); that for `COc1ccccc1NC(=O)c1ccc(C)s1`, 50.4% (active).
On to `O=C1C2C3C=CC(C2C(=O)N1CCCO)C1C2C(=O)N(CCCO)C(=O)C2C31` (centres undefined), for which the inhibition is 40.4% (inactive).
The result for `CC1CCC2C(=O)N(c3ccc(C(=O)Oc4cccc5cccnc45)cc3)C(=O)C2C1` (centres undefined) reads 44.9% (inactive); that for `CCCOc1ccccc1NC(=O)/C=C/C(N)=O`, 58% (active); that for `Cc1ccc(/C(N)=N/OC(=O)c2ccc(Cl)cc2Cl)cc1`, 46.2% (inactive).
The result for `COc1ccc(-c2cn3cccnc3n2)cc1Br` reads 78.9% (active); that for `CSc1sc(C(=O)N2CCc3ccccc32)cc1S(=O)(=O)C(C)C`, 30% (inactive); that for `Cc1nc2c(ccc3c2ccc2nc(C)sc23)s1`, 38.2% (inactive).
The result for `O=C(c1ccc(COc2ccccc2Br)cc1)N1CCCCC1` reads 52.2% (active).
On to `CN1CCN(C(=S)Nc2ccc(Cl)c(Cl)c2)CC1`, for which the inhibition is 31.7% (inactive).
As for `COCCCNCCOc1cc(C(C)C)ccc1C`, the inhibition is 30.4% (inactive).
`Cc1ccc(C(=O)O)cc1N=Cc1cc(Br)cc(Br)c1O`: the inhibition was 83.5% (active).
Turning to `CCOc1ccc(C2N(c3ccc(F)cc3)C(=O)C3CCCN32)cc1` (centres undefined), the inhibition is 26.1% (inactive).
The result for `CCOC(=O)c1cc(-c2ccccc2)n(CCC(=O)N2CCN(c3ccccn3)CC2)c1C` reads 32.7% (inactive).
The result for `CCC(C(=O)NCc1ccco1)N(C(=O)CNS(=O)(=O)c1ccccc1)c1ccc(OC)cc1` (centres undefined) reads 32.8% (inactive).
In the case of `O=C(c1cnn2ccccc12)N1CCc2ccccc21`, the inhibition is 57.4% (active).
The result for `C=CCNCCCCOc1ccc(Br)cc1C` reads 46.5% (inactive).
The result for `Cc1ccc(CC(=O)Nc2ccccc2-c2ccccc2)cc1C` reads 34.3% (inactive).
For `O=C1CCCc2ccccc2N1Cc1ccc(Cl)cc1Cl`, the inhibition was 31.8% (inactive).
Regarding `O=C(/C=C/c1ccc2c(c1)OCCCO2)c1ccccc1O`, the inhibition is 61.2% (active).
As to `CCCCCC(=O)Nc1ccc2oc(-c3cccnc3)nc2c1`, the inhibition was 58.5% (active).
The result for `COc1ccccc1C(=O)Nc1ccc(OCc2nnc3c4ccccc4c(C)nn23)cc1` reads 45.4% (inactive); that for `CCOc1ccc(C(=O)C(CN2CCOCC2)c2ccccc2)cc1` (centres undefined), 52.9% (active).
The result for `OC(CNCCc1ccc(C(F)(F)F)cc1)COc1cccc2ccccc12` (centres undefined) reads 59.9% (active).
In the case of `CCN(CC1COc2ccccc2O1)S(=O)(=O)c1ccc(C)cc1` (centres undefined), the inhibition was 43.9% (inactive).
The result for `C=CCNc1oc(COc2ccc(C)cc2)nc1C#N` reads 56.6% (active).
The result for `Cc1sc(NC(=O)c2cc3ccccc3oc2=O)c(C(=O)OC(C)C)c1-c1ccccc1` reads 36% (inactive); that for `C=C(C)C(=O)Nc1cccc(C(C)=O)c1`, 38.2% (inactive); that for `O=C(NC(Cc1c[nH]c2ccccc12)C(=O)O)/C(=C\c1ccc2c(c1)OCO2)NC(=O)c1ccccc1` (centres undefined), 28.8% (inactive).
As for `CC(C)c1nc2sc3c(=O)[nH]cnc3c2c2c1CCC2`, the inhibition is 23.9% (inactive).
In the case of `O=C1/C(=C/c2cccnc2)SC(=S)N1C1CCS(=O)(=O)C1` (centres undefined), the inhibition is 32.4% (inactive).
For `CSc1ccc(CN(C)CC(=O)Nc2ccc(C)cc2Br)cc1`, the inhibition is 52.6% (active).
The result for `Cc1cc(N/N=C/c2ccccc2Cl)nc(NCc2ccccc2)n1` reads 52.2% (active); that for `O=[N+]([O-])/C=C/c1ccc2c(ccn2Cc2ccccc2)c1`, 98.8% (active).
On to `Cc1nc(-c2ccccc2)cn2c1nc1ccccc12`, for which the inhibition was 59.9% (active).
The result for `Cc1cccc(C)c1NC(=O)CSc1nc2ccccc2c(=O)[nH]1` reads 34.6% (inactive); that for `Cc1cc(=O)oc2cc(OCC(=O)N3CCN(C(=O)c4ccco4)CC3)ccc12`, 30.7% (inactive).
The result for `COc1ccc(N2C(=O)C(Cl)=C(Nc3c(C)n(C)n(-c4ccccc4)c3=O)C2=O)cc1` reads 29.6% (inactive); that for `CC(C)N(C)CCOC(=O)c1ccccc1Br`, 28.4% (inactive); that for `CC1=C(C)/C(=N\OS(=O)(=O)c2ccc(C)cc2)C=CC1=O`, 92.7% (active).
Consider `CN(C)C(C)(C)C#CCC(c1ccccc1)c1ccccc1`, for which the inhibition is 55% (active).
Turning to `CCSc1nnc(-c2ccncc2)n1Cc1ccccc1`, the inhibition is 23.7% (inactive).
The result for `O=C(COC(=O)Cc1c(F)cccc1Cl)NCCC1=CCCCC1` reads 61.6% (active).
`Cc1nc(C)c(/C(O)=C/c2nc3ccccc3oc2=O)s1`: the inhibition is 44% (inactive).
Take `CN(C)c1ccc(/C=C/c2ccc3ccccc3[n+]2C)cc1`: the inhibition was 96.8% (active).
Turning to `C=C(C)COc1ccc2c(CC)cc(=O)oc2c1C`, the inhibition was 61.5% (active).
For the compound `CCN(CC)S(=O)(=O)c1cccc(C(=O)N[C@H](C(=O)O)C(C)C)c1`, the inhibition is 45.6% (inactive).
With `Cc1ccc(C(=O)c2c(NC(=O)c3ccncc3)sc3c2CCCC3)cc1`, the inhibition is 58.1% (active).
The result for `N#CC(C#N)=C(Nc1ccc(F)cc1)SCc1cccc(Br)c1` reads 83.2% (active).
The result for `COc1ccc(CCNC(=O)c2sc3cc(C)ccc3c2Cl)cc1` reads 43.6% (inactive); that for `COc1ccccc1C(=O)Nc1nc2nc(-c3ccccc3)cc(=O)n2[nH]1`, 15.4% (inactive).
The result for `O=C(NCC1CCCO1)C(c1cccs1)N(Cc1cccs1)C(=O)Cn1nnc(-c2cccs2)n1` (centres undefined) reads 39.1% (inactive); that for `C/C(=N/N=C1\SCC(=O)N1c1ccccc1)c1ccc(C)cc1`, 39.4% (inactive); that for `COc1cccc(C(=O)N2CCCC(c3nc(-c4cccs4)no3)C2)c1` (centres undefined), 22.3% (inactive).
Consider `O=C(Cc1ccc(Cl)cc1)Oc1cccc2cccnc12`, for which the inhibition was 29.8% (inactive).
The result for `CN(c1ccccc1)c1ccc(/C=C/[N+](=O)[O-])cc1` reads 96.7% (active); that for `CCOC(=O)C1CCCCN1Cc1cccc(F)c1` (centres undefined), 27.4% (inactive); that for `COc1ccc(OC)c(N/C(=N/C(=S)Nc2ccccc2)Nc2nc(C)cc(C)n2)c1`, 34.1% (inactive).
In the case of `CCCCCCC1CCC(C(=O)Nn2c(C)nc3ccccc3c2=O)CC1` (centres undefined), the inhibition is 49% (inactive).
The result for `COc1ccc2oc(=Nc3ccccc3)c(-c3nc4ccccc4[nH]3)cc2c1` reads 59.1% (active); that for `CC1=CC(C)(C)Nc2ccc(OC(=O)C(C)N3C(=O)c4ccccc4C3=O)cc21` (centres undefined), 39.1% (inactive); that for `Cc1ccc(NC(=O)N(C2CCCCC2)C(C)c2cccnc2)cc1C` (centres undefined), 48.4% (inactive).
Consider `COC(=O)c1ccc(C(=O)OC)c(NC(=O)COC(=O)C2CCCCC2)c1`, for which the inhibition was 35.8% (inactive).
The result for `Cc1ncc(S(=O)(=O)c2ccccc2)c(-c2ccccc2Cl)n1` reads 7.65% (inactive); that for `CCc1ccc(C(=O)NCc2ccc(Cl)cc2Cl)cc1`, 49.6% (inactive); that for `CCCCSc1nnc(CCNC(=O)OC(C)(C)C)o1`, 47.8% (inactive).
In the case of `C/C(=N/Nc1ccc([N+](=O)[O-])cc1)c1ccc(C)cc1C`, the inhibition is 50.2% (active).
With `CCNC(=S)SCCOc1ccccc1C`, the inhibition is 79.3% (active).
The result for `O=[N+]([O-])c1ccc(-n2nnnc2-c2ccccc2)cc1` reads 19.9% (inactive); that for `O=C(NCCCN1CCc2ccccc2C1)Nc1ccc(Br)cc1`, 43.3% (inactive).
The result for `O=C1C=CC(=O)N1c1ccc(N2CCCCC2)cc1` reads 68.2% (active); that for `Cc1cc(C)cc(NS(=O)(=O)c2ccc(NC(=O)C3CCCCC3C(=O)O)cc2)c1` (centres undefined), 26.8% (inactive).
The result for `Cc1cc(C(C)(C)C)cc(C)c1S(=O)(=O)N1CC(=O)Nc2ccccc21` reads 50.1% (active).
Turning to `CC1(C)NC(=O)N(CCCCOc2ccc3ccccc3c2Cl)C1=O`, the inhibition is 48.8% (inactive).
The result for `Cc1csc(NC(=O)CCc2ccc(S(=O)(=O)N3CCOCC3)cc2)n1` reads 40.8% (inactive); that for `COc1ccc(C(=O)/C=C/c2ccc(OC)c(CN3CCOCC3)c2)cc1`, 66% (active).
As for `O=C(c1ccccc1-c1ccccc1)N1CCN(c2ccccn2)CC1`, the inhibition is 35.6% (inactive).
The result for `CC(C)NC(=O)CSc1nc(-c2ccccc2)cs1` reads 52% (active); that for `CCOCCCNCc1ccc(OCc2ccccc2Cl)cc1`, 45.9% (inactive).
The result for `O=C1CC(Sc2nnnn2-c2ccccc2)C(=O)N1c1cccc(Cl)c1` (centres undefined) reads 47.4% (inactive); that for `COC(=O)CCn1nnc(-c2ccc(C(C)C)cc2)n1`, 41.2% (inactive).
With `O=c1c(Br)c(N2CCCC2)cnn1-c1ccccc1`, the inhibition is 64.9% (active).
As for `CCOC(=O)C(=CNNc1ccsc1C(=O)OC)C(=O)OCC`, the inhibition was 41% (inactive).
The result for `O=C(N/N=C/c1ccc2nccnc2c1)c1ccccc1O` reads 36% (inactive).
In the case of `Cc1nc2nc3c(cn2n1)C(=O)CCC3`, the inhibition is 23.6% (inactive).
In the case of `CC1CCCCN1C(=S)Nc1ccc2nc3n(c(=O)c2c1)CCCCC3` (centres undefined), the inhibition was 40.4% (inactive).
The result for `O=C(NC(CO)Cc1ccc([N+](=O)[O-])cc1)C(Cl)Cl` (centres undefined) reads 34.8% (inactive); that for `O=C(NC(=O)N1CCN(c2ccc(F)cc2)CC1)c1ccccc1`, 53% (active).

For the origin of these results see PubChem BioAssay AID488857 (Sanford-Burnham Center for Chemical Genomics, 2010).
